Reference: PubChem BioAssay
Active and inactive are the calls of the source. Unless noted, the rule behind the calls is not given here.

Key:
[1] = compounds binding Alexa647 anti-His antibody – biochemical, small-molecule microarray, 635 nm fluorescence, artefact control for SMM control protein annotation, primary screen (AID 1128); conditions: higher = more signal;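 note: score merges feature fluorescence with signal-to-noise for each printed compound spot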
[2] = tested on: Human papillomavirus type 1a E7 protein (residues 1-88); test: HPV1a E7 small-molecule binders, primary screen, biochemical, small-molecule microarray, residues 1-88, 635 nm (AID 1129); conditions: small-molecule microarray binding, fluorescence 635 nm; higher = more signal
[3] = biological target: Focal adhesion kinase 1 (Homo sapiens) (UniProt Q05397); test: PTK2 protein binding on printed compound slides – biochemical, small-molecule microarray, 635/667 nm fluorescence, BSA, DTT, primary screen (AID 1130); conditions: 635 nm fluorescence, higher = more signal;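 note: composite of spot emission at 667 nm and signal to noise over triplicate slides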
Focal adhesion kinase 1 (Homo sapiens), sequence (Q05397 whole entry, looked up): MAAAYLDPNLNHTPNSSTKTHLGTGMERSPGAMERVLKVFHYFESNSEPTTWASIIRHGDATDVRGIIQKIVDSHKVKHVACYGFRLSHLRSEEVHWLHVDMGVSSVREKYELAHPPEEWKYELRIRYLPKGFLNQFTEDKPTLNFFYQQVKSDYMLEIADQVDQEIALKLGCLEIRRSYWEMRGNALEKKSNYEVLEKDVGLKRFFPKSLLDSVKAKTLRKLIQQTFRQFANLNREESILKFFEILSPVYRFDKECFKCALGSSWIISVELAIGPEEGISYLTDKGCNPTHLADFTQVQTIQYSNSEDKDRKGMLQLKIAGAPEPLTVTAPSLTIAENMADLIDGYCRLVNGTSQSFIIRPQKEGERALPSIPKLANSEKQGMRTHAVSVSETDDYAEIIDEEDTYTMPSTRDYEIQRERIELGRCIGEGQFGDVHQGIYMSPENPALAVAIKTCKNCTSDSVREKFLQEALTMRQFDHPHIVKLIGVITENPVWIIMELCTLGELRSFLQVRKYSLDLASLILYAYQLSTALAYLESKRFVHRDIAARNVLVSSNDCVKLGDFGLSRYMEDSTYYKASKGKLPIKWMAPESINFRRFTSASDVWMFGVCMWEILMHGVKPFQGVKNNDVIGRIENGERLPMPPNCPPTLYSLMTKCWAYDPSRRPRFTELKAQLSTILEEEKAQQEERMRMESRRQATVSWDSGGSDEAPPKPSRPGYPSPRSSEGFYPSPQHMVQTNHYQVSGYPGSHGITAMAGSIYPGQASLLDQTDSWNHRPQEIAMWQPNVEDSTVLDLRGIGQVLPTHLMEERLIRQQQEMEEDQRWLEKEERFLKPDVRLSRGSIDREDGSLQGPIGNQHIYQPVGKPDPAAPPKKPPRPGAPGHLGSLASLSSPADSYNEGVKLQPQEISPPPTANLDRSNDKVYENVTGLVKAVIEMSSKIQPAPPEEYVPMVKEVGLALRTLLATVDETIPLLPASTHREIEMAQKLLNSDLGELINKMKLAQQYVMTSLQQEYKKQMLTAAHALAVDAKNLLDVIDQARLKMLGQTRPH

[4] = tested on: Fibrinogen (Alexa647-labelled); test: Alexa647-fibrinogen binding to printed small molecules – biochemical, small-molecule microarray, 635/667 nm fluorescence, artefact control for SMM control-protein annotation, profiling panel (AID 1131); conditions: fibrinogen-A647 binding fluorescence, higher = more signal;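 note: z-score merges 667 nm fluorescence with per-spot signal-to-noise over triplicate slides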
[5] = biological target: Follistatin (Homo sapiens) (UniProt P19883); test: FST protein binding to printed compounds – biochemical, small-molecule microarray, 635/667 nm fluorescence, primary screen (AID 1132); conditions: 635 nm fluorescence, higher = more signal
Follistatin (Homo sapiens), sequence (P19883 whole entry, looked up): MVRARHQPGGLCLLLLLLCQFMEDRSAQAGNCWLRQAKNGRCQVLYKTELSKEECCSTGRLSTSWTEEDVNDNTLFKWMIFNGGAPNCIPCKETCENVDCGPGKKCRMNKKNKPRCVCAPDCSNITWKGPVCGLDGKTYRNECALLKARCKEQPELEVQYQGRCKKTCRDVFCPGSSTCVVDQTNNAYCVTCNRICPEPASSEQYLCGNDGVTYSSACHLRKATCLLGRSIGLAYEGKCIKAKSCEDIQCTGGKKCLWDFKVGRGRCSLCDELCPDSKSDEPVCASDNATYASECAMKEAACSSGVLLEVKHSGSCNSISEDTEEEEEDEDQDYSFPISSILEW

[6] = biological target: Fibroblast growth factor 2 (Homo sapiens) (UniProt P09038); test: basic fibroblast growth factor binding to printed compounds – biochemical, small-molecule microarray, 635/667 nm fluorescence, primary screen (AID 1133); conditions: FGF2, fluorescence 635/667, higher = more signal
Fibroblast growth factor 2 (Homo sapiens), sequence (P09038 whole entry, looked up): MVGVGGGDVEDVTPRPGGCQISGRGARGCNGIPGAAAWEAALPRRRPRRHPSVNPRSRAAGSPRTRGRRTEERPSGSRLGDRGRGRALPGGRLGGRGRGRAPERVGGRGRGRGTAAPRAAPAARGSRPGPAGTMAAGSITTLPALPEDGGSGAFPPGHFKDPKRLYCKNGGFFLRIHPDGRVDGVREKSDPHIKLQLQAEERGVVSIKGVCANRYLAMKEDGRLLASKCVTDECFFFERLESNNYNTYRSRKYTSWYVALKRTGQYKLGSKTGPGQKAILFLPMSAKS

[7] = JC-1 mitochondrial potential readout, lung cancer cells – cell-based, A549, JC-1 fluorescence, basal, 24 h, 100 nL, profiling panel (AID 1138); conditions: higher = more signal;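 note: A549 lung adenocarcinoma cells under basal conditions with no added stimulus; test concentration not given here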
Lefty1 = Lefty1 protein binding to printed compounds – biochemical, small-molecule microarray, 635/667 nm fluorescence, primary screen (AID 1139); conditions: fluorescence 635/667, higher = more signal
[8] = tested on: wheat germ agglutinin (Triticum aestivum), Alexa647-labelled; test: Alexa647-WGA lectin binding to printed small molecules – biochemical, small-molecule microarray, 635/667 nm fluorescence, artefact control for SMM control-protein annotation, profiling panel (AID 1140); conditions: WGA-A647 binding, 635 nm fluorescence, higher = more signal;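 note: score merges 667 nm feature emission with signal to noise over triplicate slides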
[9] = biological target: Luciferin 4-monooxygenase (Photinus pyralis) (UniProt P08659); test: inhibition of purified Photinus pyralis luciferase – biochemical, luminescence, purified enzyme, 2006 set, primary screen (AID 1141); conditions: purified firefly luciferase, SteadyGlo luminescence, 30 min; higher = more signal, called active from +8 up or from −8 down;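 note: cell-free assay with purified firefly luciferase at 100 ng per well in PBS; test concentration not given here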
Luciferin 4-monooxygenase (Photinus pyralis), sequence (P08659 whole entry, looked up): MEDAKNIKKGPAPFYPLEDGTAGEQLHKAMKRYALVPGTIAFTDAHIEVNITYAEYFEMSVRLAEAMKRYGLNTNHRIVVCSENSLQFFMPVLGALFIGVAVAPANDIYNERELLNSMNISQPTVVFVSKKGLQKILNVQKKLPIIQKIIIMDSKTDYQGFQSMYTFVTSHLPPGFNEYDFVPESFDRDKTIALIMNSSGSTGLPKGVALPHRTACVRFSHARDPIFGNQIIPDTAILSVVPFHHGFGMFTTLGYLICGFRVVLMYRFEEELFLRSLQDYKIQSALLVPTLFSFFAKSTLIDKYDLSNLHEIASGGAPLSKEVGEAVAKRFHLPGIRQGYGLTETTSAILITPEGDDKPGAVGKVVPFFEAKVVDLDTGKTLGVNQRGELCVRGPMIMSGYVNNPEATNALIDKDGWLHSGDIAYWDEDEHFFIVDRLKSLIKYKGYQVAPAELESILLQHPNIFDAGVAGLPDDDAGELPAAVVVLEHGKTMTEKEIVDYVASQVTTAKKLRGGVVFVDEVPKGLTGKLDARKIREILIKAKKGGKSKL

[10] = tested on: Wnt5a (protein binding on small-molecule microarray); test: small molecules binding Wnt5a protein – biophysical, small-molecule microarray, 635/667 nm fluorescence, primary screen (AID 1142); conditions: 635 nm fluorescence, higher = more signal;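 note: fluorescence read at 667 nm with signal to noise per printed feature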
[11] = ATP-based viability of Huh7 replicon cells – cell-based, CellTiter-Glo luminescence, basal, 48 h, cytotoxicity control for HCV replication inhibitor project, primary screen (AID 1143); conditions: higher = more signal, called active from +8 up or from −8 down;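 note: Huh7 hepatoma cells carrying a hepatitis C replication reporter with no stimulus; test concentration not given here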
[12] = Pseudomonas biofilm growth suppression – PAO1 strain, BacTiter-Glo luminescence, LB-PBS, primary screen (AID 1144); conditions: P. aeruginosa PAO1 biofilm, 12 h, higher = more signal
[13] = basal CRE-LacZ reporter activity in PC12 – cell-based, unstimulated, primary screen (AID 1145); conditions: no forskolin, luminescence, 4.5 h, higher = more signal, called active from +8 up or from −8 down
[14] = forskolin-driven CRE-LacZ activity in PC12 – cell-based, CRE-LacZ reporter, forskolin-stimulated, primary screen (AID 1146); conditions: luminescence, 4.5 h, higher = more signal, called active from +8 up or from −8 down;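 note: PC12 cells with 6xCRE LacZ reporter stimulated by forskolin 10 µM; beta-galactosidase reporter signal reflecting CREB driven transcription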
[15] = biological target: Streptavidin (Streptomyces avidinii) (UniProt P22629); test: compounds binding control protein streptavidin – biophysical, small-molecule microarray, 635/667 nm fluorescence, artefact control for SMM compound annotation, primary screen (AID 1147); conditions: higher = more signal;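 note: signal reflects streptavidin binding to arrayed compounds as a control protein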
Streptavidin (Streptomyces avidinii), sequence (P22629 whole entry, looked up): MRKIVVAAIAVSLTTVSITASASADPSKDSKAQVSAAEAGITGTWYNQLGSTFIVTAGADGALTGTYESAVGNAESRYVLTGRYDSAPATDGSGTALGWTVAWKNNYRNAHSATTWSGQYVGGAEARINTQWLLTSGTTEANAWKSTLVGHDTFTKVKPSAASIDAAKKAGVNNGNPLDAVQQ

[16] = probe aInhba binding on compound microarray – biochemical, small-molecule microarray, 635/667 nm fluorescence, primary screen (AID 1148); conditions: higher = more signal;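 note: score merges 667nm spot fluorescence with signal-to-noise for antibody binding to printed compounds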
Torsin-1A (Homo sapiens) [17] = biological target: Torsin-1A (Homo sapiens) (UniProt O14656); test: TOR1A wild-type binding on microarray – cell lysate, small-molecule microarray, lysate, 635/667 nm, primary screen (AID 1149); conditions: COS7 hTOR1A-WT lysate, 635 nm fluorescence, higher = more signal
Torsin-1A (Homo sapiens), sequence (O14656 whole entry, looked up): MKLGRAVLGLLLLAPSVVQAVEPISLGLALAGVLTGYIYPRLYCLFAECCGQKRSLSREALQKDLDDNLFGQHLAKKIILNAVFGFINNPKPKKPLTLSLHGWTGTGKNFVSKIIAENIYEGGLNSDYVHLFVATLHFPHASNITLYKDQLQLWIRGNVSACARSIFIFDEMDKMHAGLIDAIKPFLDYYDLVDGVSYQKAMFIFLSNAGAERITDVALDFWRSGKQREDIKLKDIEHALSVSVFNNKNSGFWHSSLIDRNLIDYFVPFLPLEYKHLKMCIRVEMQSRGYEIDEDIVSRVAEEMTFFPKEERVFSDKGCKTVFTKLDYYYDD

Torsin-1A (Homo sapiens) [18] = biological target: Torsin-1A (Homo sapiens) (UniProt O14656); test: torsin A mutant lysate binding on microarrays – cell lysate, small-molecule microarray, COS7 lysate, 635/667 nm fluorescence, primary screen (AID 1150); conditions: COS7 hTOR1A mutant lysate, 635 nm fluorescence, higher = more signal;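 note: score pools 667 nm emission and signal to noise measuring lysate protein binding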
[19] = tested on: Sonic hedgehog protein (Shh); test: Sonic hedgehog microarray binding compounds – biochemical, small-molecule microarray, 635/667 nm fluorescence, primary screen (AID 1151); conditions: 635 nm fluorescence, higher = more signal;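 note: Shh protein binding to compounds spotted on small-molecule microarray slides; score combines spot fluorescence intensity with signal-to-noise across triplicate slides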

Row | Compound | composite z-score [1] | composite z-score [2] | composite z-score [3] | composite z-score [4] | composite z-score [5] | composite z-score [6] | z-score [7] | composite z-score (Lefty1) | composite z-score [8] | z-score [9] | composite z-score [10] | z-score [11] | z-score [12] | z-score [13] | z-score [14] | composite z-score [15] | composite z-score [16] | composite z-score (Torsin-1A (Homo sapiens) [17]) | composite z-score (Torsin-1A (Homo sapiens) [18]) | composite z-score [19]
1 | CCCCCC1=C2CNC(C)(C(=O)OC)C=C2C(C)C1=O (stereo not given) | 1.46 | -0.575 | -0.108 | -0.833 | -0.642 | -0.328 | 1.01 | -0.427 | 0.234 | 2.31 (inactive) | 0.0456 | -0.169 (inactive) | 0.18 (inactive) | 1.34 (inactive) | 1.76 (inactive) | -0.162 | 0.0319 | -0.92 | -0.38 | -0.134
2 | CCOC(=O)C[C@H]1[C@H](OC(=O)Cc2ccc3c(c2)OCO3)[C@@H](NC(=O)c2ccc3ccccc3n2)c2cc(OCCCO)ccc2N1C(=O)c1ccc2ccccc2n1 | 0.267 | 0.496 | 0.629 | 0.913 | 0.497 | 0.13 | 3.18 | 0.37 | 0.754 | -1.83 (inactive) | 0.593 | -1.23 (inactive) | -1.4 (inactive) | 6.51 (inactive) | -1.03 (inactive) | 0.363 | -0.128 | 0.451 | 0.339 | 0.301
3 | COc1ccc(C#Cc2ccc3c(c2)[C@]2(C(=O)N3)[C@H](C(=O)O)[C@H]3C(=O)O[C@H](c4ccccc4)[C@H](c4ccccc4)N3[C@@H]2c2ccc(O)cc2)cc1 | -0.272 | 0.691 | 0.0564 | -0.142 | -0.474 | -0.521 | -2.42 | -0.422 | 0.208 | -1.01 (inactive) | 0.0637 | -4.48 (inactive) | -0.563 (inactive) | 0.0653 (inactive) | -0.332 (inactive) | -0.31 | -0.0313 | 0.269 | 0.578 | -0.454
4 | CCCC[C@@H](O)C1=C(COC)C[C@H]2C(=O)N(C)C(=O)[C@H]2[C@H]1CO | 0.217 | -0.165 | -0.185 | 0.171 | 0.504 | 0.201 | -0.278 | 1.14 | -0.11 | 0.0646 (inactive) | 0.0849 | -1.61 (inactive) | -1.55 (inactive) | -0.0581 (inactive) | -1.18 (inactive) | 0.45 | -0.128 | 0.32 | 0.227 | 0.882
5 | COC(=O)C1(CC(C)C)C=C2C(=C(c3ccccc3)C(=O)C2C)CN1 (stereo not given) | 1.75 | 0.166 | 0.879 | 0.579 | 0.111 | 0.953 | 0.674 | 0.0364 | 0.663 | 0.53 (inactive) | 0.894 | -0.207 (inactive) | 0.279 (inactive) | 0.966 (inactive) | 1.64 (inactive) | 0.246 | 0.613 | -0.0212 | 1.3 | 1.75
6 | CC(C)C(CO)N1C(=O)[C@@H]2[C@H]3C(=O)OCC=C[C@H]3OC23C=CCN(c2ccc(Cl)cc2)C(=O)[C@@H]13 (stereo not given in full) | -1.82 | -1.22 | -0.265 | -0.934 | -0.728 | -0.794 | 1.05 | -0.712 | -0.928 | -0.469 (inactive) | -0.0632 | -0.755 (inactive) | 2.84 (inactive) | 0.203 (inactive) | -0.652 (inactive) | -0.446 | -0.0987 | -0.677 | -0.377 | -0.339
7 | CN(C)C(=O)[C@@]1(Cc2ccccc2)N=C(c2ccc(OCCCO)cc2)O[C@H]1c1ccccc1 | 2.33 | 1.24 | 0.179 | 0.971 | 0.232 | 0.393 | 0.568 | -0.557 | 1.21 | -0.794 (inactive) | 0.87 | -3.42 (inactive) | -0.315 (inactive) | 0.195 (inactive) | -0.925 (inactive) | 1.29 | 0.715 | 0.435 | 0.0678 | 0.141
8 | CCC1=C2CN(Cc3ccccc3)[C@@H](C(=O)Cc3ccccc3)C2C=CCC1 (stereo not given in full) | 0.797 | -0.0353 | -0.383 | 0.666 | 0.578 | 0.0052 | -1.22 | 0.352 | 0.557 | 0.313 (inactive) | -0.245 | -3.57 (inactive) | 0.0518 (inactive) | -0.142 (inactive) | 1.73 (inactive) | 0.0145 | -0.0331 | -0.645 | -0.124 | 0.553
9 | CCCC#C[Si](O[C@H](CC)c1cn([C@H](C)c2ccccc2)nn1)(C(C)C)C(C)C | 0.439 | 0.625 | 0.986 | 0.856 | 0.297 | 0.484 | 1.04 | 0.23 | 0.06 | -1.08 (inactive) | 0.0759 | -0.746 (inactive) | -0.616 (inactive) | -0.621 (inactive) | -0.929 (inactive) | -0.121 | 0.143 | 0.575 | 0.95 | 0.275
10 | COCCOC(=O)N1C(=O)[C@@]2(c3cc(C#CCC(C(=O)OC)C(=O)OC)ccc31)[C@H](c1ccc(OCCO)cc1)N1[C@H](c3ccccc3)[C@H](c3ccccc3)OC(=O)[C@H]1[C@@H]2C(=O)N1CCc2cc(OC)c(OC)cc2C1 | 1.75 | 1.22 | 0.919 | 0.889 | 1.37 | 1.5 | -0.942 | 1.4 | 1.08 | -0.411 (inactive) | 0.575 | -1.35 (inactive) | -0.119 (inactive) | -0.0607 (inactive) | 0.936 (inactive) | 0.918 | -0.0087 | 0.843 | 0.769 | 1.8
